According to PubChem BioAssay AID504577 (NMMLSC, 2011):
Screen size: about 350,000 compounds; about 1,300 (0.37%) were called active. For the sample, actives were picked, then their nearest neighbours and some compounds at random. Values without a mark were called inactive. Cut-off read from the data, not from the text of the source: active = response mostly above about 7.3% (no sharp cut-off); inactive = mostly below about 5.4%.

Assay: regulators of yeast V-ATPase proton pumping, primary screen, pHLuorin cytosolic pH fluorescence (AID 504577)
Details: S. cerevisiae, at 10 µM, hits give high values

| SMILES | response |
| --- | --- |
| COc1ccccc1CNC(=O)COC(=O)c1cccs1 | -4.49% |
| COCCN(Cc1ccccc1)C(=O)Cc1ccc(S(=O)(=O)N2CCOCC2)s1 | 0.76% |
| COC(=O)C(C)n1cnc2c(nnn2-c2ccc(F)cc2)c1=O (stereo not drawn) | 1.53% |
| COc1ccc(N2C(=O)C(CC(=O)Nc3ccccc3)N(Cc3ccc(OC)c(OC)c3)C2=O)cc1 (stereo not drawn) | 0.01% |
| COCCN1C2=C(COC(C)(C)C2)C(=S)NC1c1ccccc1 (stereo not drawn) | 1.2% |
| CCOc1ccccc1NC(=O)C1CCN(S(=O)(=O)c2c(C)nn(C)c2C)CC1 | -3.78% |
| CCC(C)NC(=O)c1ccc(NC(=O)CC2SC(N3CCCCC3)=NC2=O)cc1 (stereo not drawn) | 1.4% |
| CC(C)(C)OC(=O)N1CCC(C(=O)NNC(=O)c2ccc(Cl)cc2Cl)CC1 | 1.22% |
| COc1ccc(CC(=O)Nc2c3c(nn2-c2cccc(Cl)c2)CS(=O)C3)cc1 (stereo not drawn) | 5.74% |
| CCN(CC)CC(=O)Nc1nn(-c2ccccc2)nc1C(N)=O | 6.52% |
| O=C(NC1CCN(Cc2ccccc2)CC1)c1cc(Br)c(Br)[nH]1 | 10.4% (active) |
| CSc1nc2ccccc2cc1/C=C(\C#N)c1ccc(Cl)cc1Cl | -2.01% |
| C[n+]1ccc(C(=O)NCc2ccccc2)cc1 | 4.19% |
| CCCc1nnc(NC(=O)c2cc(OC)cc(OC)c2)s1 | 12.9% (active) |
| O=C(NCC1CCCCC1)c1cc(S(=O)(=O)N2CCCCC2)ccc1N1CCOCC1 | 11.1% (active) |
| COc1ccc(CCN2C(=O)N(c3ccc(OC)cc3)C(=O)C2CC(=O)Nc2ccc(OC)cc2)cc1 (stereo not drawn) | 9.93% (active) |
| COc1ccc(CN2CCCC(C(=O)c3ccc(Cl)cc3)C2)cc1Cn1cncn1 (stereo not drawn) | -2.81% |
| Cc1cc(C(F)(F)F)nn1CC(=O)N1CCCC1 | 6.02% |
| CCSCc1nc(N)nc(NCCc2ccccc2)n1 | -0.9% |
| OC(COc1ccccc1)CN1CCN(c2cccc(Cl)c2)CC1 (stereo not drawn) | -2.02% |
| Cc1sc2ncnc(N3CCC(C(=O)Nc4nc5ccc(Cl)cc5s4)CC3)c2c1C | 0.27% |
| O=C1C=C(c2ccc(Cl)cc2)C(=O)N1Nc1ccccc1 | 11.6% (active) |
| OC1CN=C2Sc3ccccc3N2C1 (stereo not drawn) | 3.08% |
| CC1=NN(c2ccc(Cl)c(C(=O)O)c2)C(=O)/C1=C/c1ccc(-c2ccccc2[N+](=O)[O-])o1 | 240% (active) |

| SMILES | response |
| --- | --- |
| CN(CC(=O)NCC(c1ccccc1)N1CCCC1)S(=O)(=O)c1ccc(Cl)cc1 (stereo not drawn) | -3.93% |
| COc1cc(C2c3cc4c(cc3C(O)C3COC(=O)C23)OCO4)cc(OC)c1OC (stereo not drawn) | 1.36% |
| Cc1cc(=O)oc2c(C)c(OCC(=O)NCCN3CCOCC3)ccc12 | 1.98% |
| OC(COc1cccc2ccccc12)CN1CCN(c2ccccn2)CC1 (stereo not drawn) | 16.7% (active) |
| Cc1nn(Cc2ccccc2)c(C)c1NS(=O)(=O)c1ccccc1 | 1.59% |
| COC(=O)c1ccc(/C=C2/C(=O)Oc3ccccc32)cc1 | -0.46% |
| COc1ccc(/C=N/NC(=O)Cn2cc(C(F)(F)F)ccc2=O)cc1 | -4.67% |
| Cn1c(N)c(C(=O)COC(=O)C23CC4CC(CC(C4)C2)C3)c(=O)n(C)c1=O | -2.17% |
| NC(CSC1(c2ccccc2)c2ccccc2-c2ccccc21)C(=O)O (stereo not drawn) | -2.21% |
| CCCCC(CC(C)O)c1n[nH]c(=S)n1-c1ccccc1 (stereo not drawn) | 3.53% |
| Cc1cc(=O)[nH]c(SCC(N)=O)c1C#N | 23.4% (active) |
| CCN1CCC2(CC1)N=C(c1ccc(F)cc1)C(=S)N2C(=O)c1ccc(C)cc1 | -0.32% |
| Cc1ccc(NC(=O)CSc2sc3c(O)cc(=O)[nH]c3c2C#N)cc1C | 2.04% |
| CC(OC(=O)c1cccc(S(=O)(=O)N2CCOCC2)c1)C(=O)NCC1CCCCC1 (stereo not drawn) | 0.69% |
| CC(=O)c1ccc(Cc2ncc(C(F)(F)F)cc2Cl)s1 | -0.37% |
| COC(=O)c1sc2[nH]c(=S)n(N)c(=O)c2c1C | -1.69% |
| CC(C)(C)C(=O)COC(=O)c1cc(S(=O)(=O)N2CCCCC2)ccc1N1CCOCC1 | 5.71% |
| O=C(CNC(=O)c1ccccc1Br)NNC(=O)c1cccs1 | -0.51% |
| COc1ccc(C(CNC(=O)c2ccc(OCc3cscn3)cc2)N2CCCC2)cc1 (stereo not drawn) | 2.42% |
| CC(=O)NNC(=O)c1csc(Cc2c(Cl)sc3ccc(Cl)cc23)n1 | -1.89% |
| Fc1cccc(CSc2nnc3ccc(-c4ccncc4)nn23)c1 | 30.5% (active) |
| COC(=O)c1cc(S(=O)(=O)N2CCN(c3cc(C)ccc3C)CC2)c[nH]1 | -1.19% |
| Cc1ccc(S(=O)(=O)Nc2ccc3c(c2)C(=O)N([C@H](C)CO)C[C@@H](C)[C@@H](CN(C)C(=O)Nc2cccc4ccccc24)O3)cc1 | -0.92% |
| CC(=O)Nc1c2c(nn1-c1ccc(C)cc1C)CS(=O)C2 (stereo not drawn) | -4.1% |

| SMILES | response |
| --- | --- |
| CN(c1ccccn1)c1ncnc2[nH]ncc12 | 15.2% (active) |
| Cc1ccc2nc(SCC(=O)NC3CCCC3)[nH]c2c1 | 1.94% |
| Cc1csc(NC(=O)c2ccc(-c3ccc(Cl)cc3Cl)o2)n1 | -2.59% |
| Cc1cc(C#N)c(SCC(N)=O)nc1-c1ccc(F)cc1 | 1.45% |
| O=C(C1=C[C@H](C2CC2)C[C@H](OCc2ccc(CO)cc2)O1)N1CCN(Cc2ccccc2)CC1 | 10.9% (active) |
| Cc1cc(C(=O)Nc2nnc(C3CC3)s2)c(C)s1 | 3.66% |
| COc1ccccc1CNC(=O)COc1ccc(C)nc1[N+](=O)[O-] | -0.89% |
| C=CCOC(=O)N1CCC2CC1c1cc(-c3ccc(OC)cc3)ccc12 (stereo not drawn) | -1.16% |
| O=C(c1ccc(Cn2cc([N+](=O)[O-])cn2)o1)N1CCCC1 | -2.73% |
| CCOc1ccc(-n2c(SCC(=O)Nc3cc(C(=O)O)ccc3Cl)nc3ccccc3c2=O)cc1 | 2.47% |
| O=C1NC(c2ccc(-c3ccccc3[N+](=O)[O-])o2)C(C(=O)c2ccc(Cl)cc2)C(O)(C(F)(F)F)N1 (stereo not drawn) | -0.4% |
| Cc1cc(=O)[nH]c(N/N=C/c2c(C)nn(-c3ccccc3Cl)c2Cl)n1 | 8.62% (active) |
| Cc1ccccc1CS(=O)(=O)CC1(O)CCN(C(=O)c2cccc(C(F)(F)F)c2)CC1 | -0.64% |
| CCC(C)[C@H](NC(=O)N1CCn2c1nc1ccccc12)C(=O)NCc1ccc(OC)cc1 (stereo partly drawn) | 4.62% |
| O=C1c2ccccc2C(=O)N1CCCCCCN1C(=O)c2ccccc2C1=O | 9.59% (active) |
| O=C(CN1CCC(O)(c2cccc(C(F)(F)F)c2)CC1)NCCc1ccccc1 | 0.05% |
| CCOc1nc(OCC)nc(-n2cc(-c3ccccc3)nn2)n1 | 0.96% |
| Brc1cnc(N2CCCC2)nc1N1CCCCC1 | -0.57% |
| CCCCC1(C(=O)OCC)NC(c2ccc(O)cc2)C2C(=O)N(c3ccccc3)C(=O)C21 (stereo not drawn) | -2.37% |
| O=C(COC(=O)CCCNC(=O)c1ccc(Cl)cc1)Nc1cc(Cl)ccc1Cl | -2.06% |
| CC(CNC(=O)c1ccc(N)cc1)NC(=O)c1ccc(N)cc1 (stereo not drawn) | -1.34% |
| CCN(CC)C(=O)C1=C(C)N(Cc2ccc(OC)cc2)C(=O)C(CC(=O)NCCCCc2ccccc2)C1 (stereo not drawn) | 2.59% |
| COc1ccc(C(=O)NC2CC2)cc1OC1CCN(Cc2ccc(SC)cc2)CC1 | -0.55% |
| Cc1ccc(C2=NN(C)c3nc4ccccc4n3C2)cc1 | 0.17% |

| SMILES | response |
| --- | --- |
| COc1ccc(N2CCN(C(=O)CNC(=O)c3ccc(Br)o3)CC2)cc1 | 4.07% |
| COc1ccc(NC(=O)CSc2ncnc3[nH]ncc23)cc1 | 8.67% |
| CN1CCN(S(=O)(=O)c2cccc(C(=O)Nc3cccc(S(N)(=O)=O)c3)c2)CC1 | 0.8% |
| COc1ccccc1C(=O)N1C(CC(=O)Nc2ccccc2C)C(=O)NC2CCCCC21 (stereo not drawn) | 9.51% |
| Nc1c(-c2cccc(Cl)c2)cnn1-c1cccc([N+](=O)[O-])c1 | 0.43% |
| COC(=O)C(C)n1cnc2c(nnn2-c2cccc(Cl)c2)c1=O (stereo not drawn) | 16.6% (active) |
| Cc1nn(-c2ccccc2)c(Cl)c1/C=N/NC(=O)c1nn(C)cc1[N+](=O)[O-] | -3.82% |
| O=C(CC(n1cncn1)C(Cl)(Cl)Cl)c1ccc([N+](=O)[O-])cc1 (stereo not drawn) | 4.51% |
| Cc1ccc2c(cnn2C(=O)CCC(=O)NC2CCCC2)c1 | 16.8% (active) |
| O=C(COc1cc2oc(=O)c3c(c2cc1Cl)CCC3)NCCCN1CCOCC1 | 9.9% (active) |
| OCC(O)CN(c1ccccc1)c1ccccc1 (stereo not drawn) | 1.73% |
| c1ccc(-c2nnc3n2NC(c2ccc4c(c2)OCO4)S3)cc1 (stereo not drawn) | -3.32% |
| O=C(NC1CCN(Cc2ccccc2)CC1)c1ccc(Oc2cc(Cl)cc(Cl)c2)o1 | 0.98% |
| C/C(N)=C(/C#N)C(=O)COC(=O)c1cc(-c2ccc(C)cc2)nc2ccccc12 | 2.77% |
| CCOC(=O)CC1COCCN1C(=O)c1cc(COc2ccc(F)c(F)c2)on1 (stereo not drawn) | 0.12% |
| Cc1cccc(C(=O)Nc2ccc3c(c2)C(=O)N(CC(C)C)C3=O)c1 | -0.72% |
| Nc1ccc(C(=O)NCc2ccccc2)cc1 | 14.4% (active) |
| O=C1Oc2ccccc2C(=O)/C1=C/c1ccccc1O | 15.2% (active) |
| CCc1nnc(NC(=O)c2cccc(S(=O)(=O)N(C)c3ccc(OC)cc3)c2)s1 | 3.85% |
| COc1ccc(N2CCN(C(=O)CNC(=O)c3ccc(C(C)(C)C)cc3)CC2)cc1 | 13.9% (active) |
| Cc1ccc(C(=O)Nc2nc3ccc(Cl)cc3s2)o1 | 20.1% (active) |
